From PubChem BioAssay (NCATS)
Where “and” joins values, the source holds several entries; their conditions need not be identical. Equal values may be shown once. Records with an inconclusive call do not appear. Calls of active or inactive are those of the source. Unless noted, the call rests on the fitted dose curve; in most records, active means well fitted curve in the direction sought with a large enough effect; inconclusive means small, poorly fitted or top-dose-only effect, or another doubt; inactive means no such curve, though single readings can be large; an effect the other way counts as inactive or inconclusive.

What was measured:
[1] = Cell Viability - Jurkat (AID 426;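 active means dose-dependent loss of cell ATP signal giving a full or clear fitted curve, ranked by lower potency value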;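 further: potency means the concentration at half of the fitted maximal effect; cells exposed to compound for 40 hours at 37 °C before ATP read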); conditions: qHTS
In short: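 Seed 5000 Jurkat E6-1 cells/well; add compound; incubate 40 hr at 37 °C; add CellTiter-Glo; wait 20 min at room temperature; read luminescence. Fit concentration-response with Hill equation for AC50.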

[2] = Cell Viability - Hek293 (AID 427;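 active means compounds whose dose-response curve shows a full or clear partial loss of cell viability, called from curve shape rather than a numeric limit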;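 further: potency means the concentration at half of the fitted maximal effect; cells exposed to compound for 40 hours at 37 °C before reading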); conditions: qHTS
In short: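 qHTS, human embryonic kidney (adenovirus-transformed) cells; 40 hr cpd, 37 °C; CellTiter-Glo ATP luminescence. Norm: DMSO = 0, 100 uM tamoxifen = 100% inhibition. Hill-fit AC50.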

[3] = Cell Viability - N2a (AID 540); conditions: N2a mouse neuroblastoma cell viability; at 92.2 µM (top of the series);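 further: cells exposed to compound for 40 h at 37 °C; plate controls were DMSO alone for no effect and tamoxifen control for full effect; nearly all actives have a fitted effect of over 45% in size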
In short: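 First, 1500 N2a cells per well incubate 5 hr at 37 °C; next, compounds are added and incubated 40 hr at 37 °C; finally CellTiter-Glo is added and luminescence read after 20 min, with AC50 derived by Hill modeling.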

[4] = Cell Viability - H-4-II-E (AID 543); conditions: H-4-II-E rat hepatoma viability; series mostly up to 92.2 µM;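 further: cells exposed to compound for 40 hours; on the % scale 0 is the no-effect control and ±100 the full control effect; nearly all actives have a fitted effect of over 35% in size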
In short: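 Here, cytotoxicity is measured in the rat hepatoma line H-4-II-E as loss of intracellular ATP after 40 hr compound treatment, detected by luciferase luminescence.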

[5] = Cellular Toxicity (caspase-3) HepG2 (AID 654); conditions: HepG2 caspase-3 activation, luminescence, 0% = DMSO only, 100% = tamoxifen; series mostly up to 92.2 µM;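 further: cells exposed to compound for 16 hours before reading; 0% = DMSO alone and 100% = caspase signal from 100 µM tamoxifen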
In short: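 qHTS, HepG2, 1500 cells/well, complete medium; cpd 16 h 37 °C; Caspase-Glo 3/7, 20 min RT; lum. Norm: DMSO vs 100 uM tamoxifen; AC50 Hill fit.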

[6] = Cellular Toxicity (caspase-3) Hek293 (AID 664); conditions: HEK293 caspase-3 activation, DMSO = 0%, 100 µM tamoxifen = 100%; series mostly up to 92.2 µM;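 further: cells exposed to compound for 16 h at 37 °C before readout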
In short: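 Activation of caspase-3/7 is measured as increased luminescence from cleaved peptide-aminoluciferin substrate in HEK293 cells treated 16 hours at 37 °C. AC50 values come from Hill-equation fits of concentration-response data.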

[7] = Cellular Toxicity (caspase-3) NIH 3T3 (AID 666); conditions: NIH 3T3 caspase-3 activation, apoptosis/toxicity, 0% DMSO, 100% is 100 µM tamoxifen; series mostly up to 92.2 µM;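 further: caspase signal read after 16 h compound exposure; 0% = DMSO basal and 100% = 100 µM tamoxifen stimulation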
In short: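 Concentration-response qHTS in NIH 3T3 mouse fibroblasts scores caspase-3/7 activation as rising luminescence after 16 hr compound exposure. Signals are scaled between DMSO-only and 100 uM tamoxifen.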

[8] = MultiTox-Fluor Cytotoxicity Assay - LYMP1-001 - Dead Cells (AID 946); conditions: LYMP1-001 lymphoblastoid cells, dead-cell protease fluorescence; series mostly up to 92.2 µM
In short: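 Seed 2500 LYMP1-001 cells/well, incubate 5 hr at 37 C; add compound, 16 hr at 37 C; add MultiTox-Fluor reagent, 60 min RT; read dead-cell fluorescence Ex/Em=485/520. Normalize to DMSO and 15 uM tetraoctylammonium bromide.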

[9] = Cell Viability - LYMP1-002 - Assay at 16 hr (AID 948); conditions: LYMP1-002 lymphoblastoid cell viability; series mostly up to 92.2 µM;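 further: 0% = DMSO alone and full effect = 92 µM tetraoctylammonium bromide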
In short: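 Seed 2500 LYMP1-002 cells per well in complete medium and hold 5 hr at 37 C. Add compound across a concentration series and incubate 16 hr at 37 C. Add CellTiter-Glo, wait 30 min at room temperature, read luminescence.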

[10] = MultiTox-Fluor Cytotoxicity Assay - LYMP1-002 - Live Cells (AID 955); conditions: LYMP1-002 lymphoblastoid live-cell protease fluorescence viability; series mostly up to 46.1 µM; further: on the % scale 0 is the no-effect control and ±100 the full control effect
In short: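 Cytotoxicity in the human lymphoblastoid line LYMP1-002 is measured as loss of live-cell protease activity after 16 h treatment in complete culture medium. AC50 is derived from Hill-equation fits of qHTS concentration-response data.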

[11] = MultiTox-Fluor Cytotoxicity Assay - LYMP1-003 - Dead Cells (AID 961); conditions: LYMP1-003 lymphoblastoid cells, dead-cell protease fluorescence; series mostly up to 92.2 µM; further: nearly all actives have a fitted effect of over 70% in size
In short: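 LYMP1-003 lymphoblastoid, 2500 cells/well, 5 hr settle then 16 hr cpd at 37 C; MultiTox-Fluor reagent 60 min RT; Ex/Em 485/520 dead-cell signal; norm. DMSO = 0%, 15 uM tetraoctylammonium bromide = 100%; Hill AC50.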

[12] = Cell Viability - LYMP1-003 - Assay at 40 hr (AID 964); conditions: LYMP1-003 lymphoblastoid viability; series mostly up to 92.2 µM; further: on the % scale 0 is the no-effect control and ±100 the full control effect; nearly all actives have a fitted effect of over 60% in size
In short: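 This qHTS cytotoxicity screen treats human lymphoblastoid cells (LYMP1-003) with compounds for 40 hr and quantifies cellular ATP via luciferase luminescence.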

[13] = Cell Viability - LYMP2-025 (AID 976); conditions: LYMP2-025 lymphoblastoid cell viability; series mostly up to 92.2 µM;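 further: cells exposed to compound for 24 h at 37 °C; plate controls were DMSO only for no effect and tetraoctylammonium bromide control for full effect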
In short: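 In qHTS format, LYMP2-025 lymphoblastoid cells in complete culture medium received compound for 24 hr; ATP-based CellTiter-Glo signal gave viability, with AC50 derived by Hill equation.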

[14] = Cell Viability - LYMP2-006 (AID 978); conditions: LYMP2-006 lymphoblastoid cell viability, qHTS; series mostly up to 92.2 µM;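 further: cells exposed to compound for 24 hours; on the % scale 0 is the no-effect control and ±100 the full control effect; nearly all actives have a fitted effect of over 60% in size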
In short: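 Cells are seeded at 2500 per well and rested 5 hr at 37 C. Compounds are added across a concentration series for 24 hr at 37 C, after which ATP is quantified by luciferase luminescence.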

[15] = Cell Viability - LYMP2-008 (AID 980); conditions: LYMP2-008 lymphoblastoid cell viability, qHTS; series mostly up to 92.2 µM;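 further: cells exposed to compound for 24 h at 37 °C; on the % scale 0 is the no-effect control and ±100 the full control effect; nearly all actives have a fitted effect of over 60% in size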
In short: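 Acute cytotoxicity is scored as concentration-dependent loss of cellular ATP in a human lymphoblastoid line after 24 hr treatment at 37 C. ATP is quantified by luciferase luminescence.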

[16] = Cell Viability - LYMP1-002 - Assay at 24 hr (AID 993); conditions: LYMP1-002 lymphoblastoid cells viability; series mostly up to 92.2 µM; further: on the % scale 0 is the no-effect control and ±100 the full control effect
In short: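 qHTS, LYMP1-002 lymphoblastoid, 24 h cpd, 37 C, CellTiter-Glo ATP luminescence; AC50 via Hill eq.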

[17] = Cell Viability - LYMP1-002 - Assay at 40 hr (AID 994); conditions: LYMP1-002 lymphoblastoid cell viability; series mostly up to 92.2 µM;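 further: 0% = DMSO only and full inhibition = 92 µM tetraoctylammonium bromide; nearly all actives have a fitted effect of over 60% in size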
In short: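 Viability in the human lymphoblastoid line was measured as intracellular ATP via CellTiter-Glo after 40 hr compound exposure. Tetraoctylammonium bromide served as positive control.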

[18] = qHTS assay for small molecule agonists of retinoid X receptor alpha signaling (AID 588544); conditions: HEK293T RXRa-UAS-bla, beta-lactamase reporter, 18 h; 530 nm emission
[19] = molecular target: Tumor necrosis factor (Homo sapiens) (UniProt P01375); assay: qHTS assay to identify small molecules that stimulate Tumor Necrosis Factor-alpha (TNF-alpha) secretion (AID 651757; active means well fitted curve in the direction sought with a large enough effect in the signal ratio; the % refers to the signal ratio; further: 0% is about no effect); conditions: Human cells, HTRF 665/615 ratio; series mostly up to 92.2 µM
In short: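 Secreted TNF-alpha from compound-treated THP-1 cells (17 hrs, 37 C) was quantified with a homogeneous time-resolved fluorescence antibody assay.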

[20] = qHTS assay for small molecule agonists of the antioxidant response element (ARE) signaling pathway measured by Nrf2-dependant transcriptional activity (AID 720636; active means well fitted curve in the direction sought with a large enough effect in the repeat runs; an effect the other way counts as inactive or inconclusive; further: % of control where 0% means no effect); conditions: ARE-luc HepG2, Nrf2 luciferase reporter, 16 h; series mostly up to 92.4 µM
In short: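 ARE-luc HepG2 cells carrying an Nrf2-responsive luciferase reporter were plated in medium with 1% dialyzed FBS, left 6 hr at 37 C to attach, then exposed to compound for 16 hr. Luciferase luminescence was read after ONE-Glo addition.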

Tumor necrosis factor (Homo sapiens), sequence (P01375 whole entry, looked up): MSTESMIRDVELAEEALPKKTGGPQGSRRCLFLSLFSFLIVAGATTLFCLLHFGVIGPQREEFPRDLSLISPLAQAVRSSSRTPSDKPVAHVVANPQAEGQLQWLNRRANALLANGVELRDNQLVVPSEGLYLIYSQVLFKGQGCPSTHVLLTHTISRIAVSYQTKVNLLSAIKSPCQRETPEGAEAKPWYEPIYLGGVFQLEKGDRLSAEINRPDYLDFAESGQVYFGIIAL

CN=C=S
-13.3% and 3.16%: max response [18]
inactive: Potency [1] > 92 µM | Potency [2] > 92 µM | activity change, negative = cytotoxicity [3] -7.58% | Potency [4] | outcome [5] | outcome [6] | outcome [7] | Potency [8] | Potency [9] | outcome [10] | Potency [11] | Potency [12] | Potency [13] | Potency [14] | Potency [15] | Potency [16] | Potency [17] | outcome [19] | outcome [20]

Cc1ccccc1N
inactive: Potency [1] > 92 µM | Potency [2] > 92 µM | activity change, negative = cytotoxicity [3] -19.6% and 1.37% | Potency [4] | outcome [5] | outcome [6] | outcome [7] | Potency [8] | Potency [9] | outcome [10] | Potency [11] | Potency [12] | Potency [13] | Potency [14] | Potency [15] | Potency [16] | Potency [17] | outcome [19] | outcome [20]
1.21% and 0.728%: max response [18]

CCC[CH2][Sn]([Cl])([Cl])[Cl]
inactive: Potency [1] > 92 µM | Potency [2] > 92 µM | activity change, negative = cytotoxicity [3] 12.4% | Potency [4] | outcome [5] | outcome [6] | outcome [7] | Potency [8] | Potency [9] | outcome [10] | Potency [11] | Potency [12] | Potency [13] | Potency [14] | Potency [15] | Potency [16] | Potency [17] | outcome [19] | outcome [20]
-13.2% and -14.8%: max response [18]

c1nc[nH]n1
inactive: Potency [1] > 92 µM | Potency [2] > 92 µM | activity change, negative = cytotoxicity [3] -1.04% | Potency [4] | outcome [5] | outcome [6] | outcome [7] | Potency [8] | Potency [9] | outcome [10] | Potency [11] | Potency [12] | Potency [13] | Potency [14] | Potency [15] | Potency [16] | Potency [17] | outcome [19] | outcome [20]
-16.7%: max response [18]

C[C@]12CC[C@H]3[C@@H](CCC4=CC(=O)CC[C@@]43C)[C@@H]1CC[C@@H]2O
3.81%: max response [18]
inactive: Potency [1] > 92 µM | Potency [2] > 92 µM | activity change, negative = cytotoxicity [3] -5.73% | outcome [5] | outcome [6] | outcome [7] | Potency [8] | Potency [9] | outcome [10] | Potency [11] | Potency [12] | Potency [13] | Potency [14] | Potency [15] | Potency [16] | Potency [17] | outcome [19] | outcome [20]

c1ccc(-c2ccccc2)cc1
inactive: Potency [1] > 92 µM | Potency [2] > 92 µM | activity change, negative = cytotoxicity [3] -4.83% | Potency [4] | outcome [5] | outcome [6] | outcome [7] | Potency [8] | Potency [9] | outcome [10] | Potency [11] | Potency [12] | Potency [13] | Potency [14] | Potency [15] | Potency [16] | Potency [17] | outcome [19] | outcome [20]
-1.55% and -17%: max response [18]

C=CC1CC=CCC1 (centres undefined)
inactive: Potency [1] > 92 µM | Potency [2] > 92 µM | activity change, negative = cytotoxicity [3] 0.971% | Potency [4] | outcome [5] | outcome [6] | outcome [7] | Potency [8] | Potency [9] | outcome [10] | Potency [11] | Potency [12] | Potency [13] | Potency [14] | Potency [15] | Potency [16] | Potency [17] | outcome [19] | outcome [20]
0.848% and 1.74%: max response [18]

Cc1ccc([N+](=O)[O-])cc1C
inactive: Potency [1] > 92 µM | Potency [2] > 92 µM | activity change, negative = cytotoxicity [3] -25% | Potency [4] | outcome [5] | outcome [6] | outcome [7] | Potency [8] | Potency [9] | outcome [10] | Potency [11] | Potency [12] | Potency [13] | Potency [14] | Potency [15] | Potency [16] | Potency [17] | outcome [19] | outcome [20]
-11.5%: max response [18]

O=NN(c1ccccc1)c1ccccc1
inactive: Potency [1] > 92 µM | Potency [2] > 92 µM | activity change, negative = cytotoxicity [3] 2.63% | Potency [4] | outcome [5] | outcome [6] | outcome [7] | Potency [8] | Potency [9] | outcome [10] | Potency [11] | Potency [12] | Potency [13] | Potency [14] | Potency [15] | Potency [16] | Potency [17] | outcome [19] | outcome [20]
-13.1% and -6.23%: max response [18]

O=C(Cl)/C=C/C(=O)Cl
inactive: Potency [1] > 92 µM | Potency [2] > 92 µM | activity change, negative = cytotoxicity [3] 3.07% | Potency [4] | outcome [5] | outcome [6] | outcome [7] | Potency [8] | Potency [9] | outcome [10] | Potency [11] | Potency [12] | Potency [13] | Potency [14] | Potency [15] | Potency [16] | Potency [17] | outcome [19] | outcome [20]
-9%: max response [18]

CC(O)CCl (centres undefined)
-11.9% and -9.91%: max response [18]
inactive: Potency [1] > 92 µM | Potency [2] > 92 µM | activity change, negative = cytotoxicity [3] 5.86% | Potency [4] | outcome [5] | outcome [6] | outcome [7] | Potency [8] | Potency [9] | outcome [10] | Potency [11] | Potency [12] | Potency [13] | Potency [14] | Potency [15] | Potency [16] | Potency [17] | outcome [19] | outcome [20]

OCC(Br)CBr (centres undefined)
inactive: Potency [1] > 92 µM | Potency [2] > 92 µM | activity change, negative = cytotoxicity [3] -8.1% | Potency [4] | outcome [5] | outcome [6] | outcome [7] | Potency [8] | Potency [9] | outcome [10] | Potency [11] | Potency [12] | Potency [13] | Potency [14] | Potency [15] | Potency [16] | Potency [17] | outcome [19] | outcome [20]
-16%: max response [18]

CCCC(=O)Cl
-4.61%: max response [18]
inactive: Potency [1] > 92 µM | Potency [2] > 92 µM | activity change, negative = cytotoxicity [3] 1.63% | Potency [4] | outcome [5] | outcome [6] | outcome [7] | Potency [8] | Potency [9] | outcome [10] | Potency [11] | Potency [12] | Potency [13] | Potency [14] | Potency [15] | Potency [16] | Potency [17] | outcome [19] | outcome [20]
